This is a sample that favours compounds with a hit; in the whole collection about 4.1% have one here.
UHRF1 MBD2 ctr: UHRF1 methylated DNA binding inhibitors, primary screen, counter-screen for MBD2 inhibitor project, biochemical, TR-FRET, human UHRF1, single concentration | E3 ubiquitin-protein ligase UHRF1 (Homo sapiens), Q96T88 | UHRF1 binding to methylated oligo | inhibition, % at 4.4 µM | hit rate 0.75% among 370,000; in the data active = inhibition above about 21%;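 also: UHRF1 SRA domain binding a hemimethylated CpG hairpin DNA probe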
LEDGF integ inh: blockers of LEDGF/p75-dependent integrase strand transfer – biochemical, TR-FRET, high throughput, primary screen | TR-FRET IN-LEDGF/p75 DNA integration, Eu/Cy5 | inhibition, % at 3.7 µM | hit rate 0.64% among 370,000 | AID 743269, 2014;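 active = inhibition above the screen-wide mean plus 3 SD, cut at about 13% in these data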;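 also: signal is the Cy5 over europium emission ratio at 671 and 618 nm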
PRMT1 inh: PRMT1 methyltransferase inhibitors, primary screen, biochemical, fluorescence polarization; hit rate 1.3% among 370,000; AID 652257, 2013; recombinant PRMT1, activity-based probe fluorescence polarization; inhibition, % at 2.79 µM;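 active = inhibition above about 21% made by adding two undisclosed values, limit read from the data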
Target sequence (Q99873 whole entry, looked up): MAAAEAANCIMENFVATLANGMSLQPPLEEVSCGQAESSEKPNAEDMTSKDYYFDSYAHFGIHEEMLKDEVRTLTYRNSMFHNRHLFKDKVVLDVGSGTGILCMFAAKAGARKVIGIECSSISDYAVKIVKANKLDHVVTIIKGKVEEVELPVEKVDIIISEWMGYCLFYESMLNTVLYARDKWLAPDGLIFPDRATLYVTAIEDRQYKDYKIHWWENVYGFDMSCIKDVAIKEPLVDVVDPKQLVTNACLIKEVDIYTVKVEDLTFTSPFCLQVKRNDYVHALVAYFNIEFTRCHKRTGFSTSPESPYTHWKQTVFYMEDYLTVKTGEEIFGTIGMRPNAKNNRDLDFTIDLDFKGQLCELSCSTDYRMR
MBD2 DNA inh: inhibitors of MBD2 binding to methylated DNA, primary screen, biochemical, TR-FRET, DNA-binding domain, human. Methyl-CpG-binding domain protein 2 (Homo sapiens), Q9UBB5. MBD2 binding to methylated oligonucleotide. inhibition, % at 4.4 µM. hit rate 0.31% among 370,000; in the data active = inhibition above about 13%
ABHD5 PLIN5 PPI: ABHD5-PLIN5 interaction inhibitors, primary screen, cell lysate, split luciferase complementation, luminescence; Perilipin-5 (Homo sapiens) + 1-acylglycerol-3-phosphate O-acyltransferase ABHD5 (Homo …; Split G. princeps luciferase complementation, 4 h; inhibition, % at 4 µM; hit rate 0.78% among 360,000; AID 602281, 2012;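 active = inhibition above the mean inhibition across every tested compound plus 3 SD, cut at about 22% in these data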
rCAG RNA binder: binders of r(CAG) RNA repeats, primary screen, biochemical, fluorescence | r(CAG) RNA repeat, TO-PRO-1 dye displacement fluorescence | inhibition, % at 3 µM | hit rate 1.3% among 370,000;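 active = inhibition above the plate cutoff, the mean of all test compounds on that plate plus 3 SD, cut at about 35% in these data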;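 also: higher means more dye released from RNA so lower well fluorescence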
IN multimer up: HIV-1 IN multimer formation enhancers, counter-screen for LEDGF/p75 integration inhibitor project, biochemical, TR-FRET | hit rate 17% among 2,000 | activation, % at 7.7 µM | shares compounds with LEDGF integ inh | AID 1053131, 2014 | TR-FRET HIV-1 integrase multimerization; in the data active = activation above about 8.9%
TRFRET interf: TR-FRET optical interference artefacts, confirmation, artefact control for LEDGF/p75-dependent integration inhibitor project, biochemical, HIV-1 IN multimerization. shares compounds with LEDGF integ inh. TR-FRET optical interference counterscreen. inhibition, % at 7.7 µM. 2,000 tested, under 10 active. AID 1053135, 2014;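 active = inhibition above the mean over all tested compounds plus 3 SD, which no compound reached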
IN-LEDGF confirm: inhibitors of HIV-1 IN-LEDGF/p75 DNA integration, confirmation, biochemical, TR-FRET; shares compounds with LEDGF integ inh; TR-FRET LEDGF/p75-dependent HIV-1 integration; inhibition, % at 3.7 µM; hit rate 36% among 2,000; in the data active = inhibition above about 14%
Numbers stand for hits; i = inactive; nt = not tested or not shown.

SMILES | UHRF1 MBD2 ctr | LEDGF integ inh | PRMT1 inh | MBD2 DNA inh | ABHD5 PLIN5 PPI | rCAG RNA binder | IN multimer up | TRFRET interf | IN-LEDGF confirm
O=C1CCC2(CCCCC2)N1CCCO | i | i | i | i | nt | i | nt | nt | nt
C#CCOCCOCCOCCNc1nc(N2CCN(C(=O)CCCCCCCCCCNC(=O)Cn3cc(C[C@@H](C)O)nn3)CC2)nc(N2CCN(C(=O)CCCCCCCCCCNC(=O)Cn3cc(C[C@@H](C)O)nn3)CC2)n1 | i | i | i | i | i | i | nt | nt | nt
COc1cc(OC)cc(C(=O)n2cnnc2N)c1 | i | 25.0 | i | i | i | i | i | i | i
COC(=O)[C@]12C[C@H](CC(=O)NCc3ccc(C)o3)C(=O)N(Cc3ccco3)C1=C[C@H](C(C)(C)C)O[C@@H]2C | i | i | i | i | nt | i | nt | nt | nt
COC(=O)[C@]12C[C@H](CC(=O)NCCC(C)C)C(=O)N(Cc3ccc4c(c3)OCO4)C1=C[C@H](COCc1ccccc1)O[C@@H]2C | i | i | i | i | nt | i | nt | nt | nt
CN(C)c1ccc(N/C=C/C(=O)c2ccccc2)cc1 | i | 15 | 22 | i | i | i | i | i | i
CCCCNC(=O)OC1CCC12CCC(c1ccccc1)CC2 (centres undefined) | i | i | i | i | nt | i | nt | nt | nt
COc1ccc(S(=O)(=O)N(C(=O)c2ccncc2)c2ccc3oc4c(c3c2)CCCC4)cc1 | i | i | i | i | i | i | nt | nt | nt
COc1ccc2nc(NC(=O)c3ccccc3F)sc2c1 | i | 16.2 | i | i | i | i | i | i | i
Cc1ccc(-c2nn(-c3ccccc3)cc2CO)o1 | i | 15.4 | 24.7 | i | i | i | i | i | i
COC(=O)c1cccc(-c2ccc(C(c3c(C)[nH][nH]c3=O)c3c(C)[nH][nH]c3=O)o2)c1 | i | 13.5 | 29.1 | i | i | i | i | i | i
Cn1c(=O)c(C(=O)c2ccc(S(C)(=O)=O)c(Cl)c2Cl)c(O)c2ccccc21 | i | 37.8 | i | i | i | i | i | i | i
Cc1ccc(S(=O)(=O)Nc2cc(C(C(=O)OC(C)C)C(=O)C(F)(F)F)c(O)c3ccccc23)c(C)c1 (centres undefined) | i | 14 | 25 | i | i | i | i | i | i
O=C(NC(=S)Nc1ccc(S(=O)(=O)Nc2nccs2)cc1)c1cccnc1 | i | i | i | i | i | i | nt | nt | nt
CC1(C(=O)NS(=O)(=O)c2ccc(Br)cc2)CCN1C(=O)C1(c2ccccc2)CC1 (centres undefined) | i | i | i | i | i | i | nt | nt | nt
Nn1cnnc1N/N=C/c1ccc(F)cc1 | i | 65 | i | i | i | i | i | i | i
CCOC(=O)C1CCCN(C(=O)c2cc(Nc3ccc(OC)cc3OC)nc3ccccc23)C1 (centres undefined) | i | i | i | i | i | i | nt | nt | nt
C=CCc1c(C)nc(-c2ccccc2)nc1N/N=C/c1ccccc1 | i | 53 | i | i | i | i | i | i | 25
Cc1ccc2c(c1)N(CCCC(=O)N(C)Cc1ccc(F)cc1)C(=O)CO2 | i | i | i | i | nt | i | nt | nt | nt
C=CCn1c(C)cc(-c2csc(NC(=O)C3=COCCO3)n2)c1C | i | 51.2 | i | i | i | i | i | i | i
O=C(NC1CCCCCCC1)c1ccc(F)cc1 | i | i | i | i | i | i | nt | nt | nt
CC(=O)c1c(C)[nH]c(C(=O)OCC(=O)Nc2cccnc2Cl)c1C | i | 24.0 | i | i | i | i | i | i | i
CC1(C)CC(=O)C(C(C2=C(O)CC(C)(C)CC2=O)c2ccc([N+](=O)[O-])cc2)C(=O)C1 (centres undefined) | i | 40 | i | i | i | i | i | i | i
N#Cc1ccc(NC(=O)OC2CCC23CCC(c2ccccc2)CC3)cc1 (centres undefined) | i | i | i | i | nt | i | nt | nt | nt
S=C(Nc1ccc(N2CCOCC2)cc1)Nc1ccc2nc(-c3ccco3)c(-c3ccco3)nc2c1 | i | 27.3 | 42.9 | i | i | i | 18.4 | i | 51.4
SMILES | UHRF1 MBD2 ctr | LEDGF integ inh | PRMT1 inh | MBD2 DNA inh | ABHD5 PLIN5 PPI | rCAG RNA binder | IN multimer up | TRFRET interf | IN-LEDGF confirm
O=C(Nc1nc2ncccn2c1-c1ccc(F)cc1)c1ccc(F)cc1 | i | i | i | i | nt | i | nt | nt | nt
N#Cc1cccc(Cn2ccc3ccc(-c4ccc5ccn(Cc6cccc(C#N)c6)c5c4)cc32)c1 | i | i | i | i | nt | i | nt | nt | nt
Nn1cnnc1N/N=C/c1ccc(Cl)c([N+](=O)[O-])c1 | i | 44 | i | i | i | i | i | i | i
OCCNc1ncnc2c1ncn2[C@H]1CN(Cc2ccco2)C[C@@H](CO)O1 | i | i | i | i | i | i | nt | nt | nt
CCOC(=O)C1=C(C)Nc2nc(SCC)nn2C1c1ccc(OC)cc1 (centres undefined) | i | i | i | i | i | i | nt | nt | nt
CCNC(=S)N(Cc1ccccc1)Cc1nc2ccccc2c(=O)[nH]1 | i | 69.6 | i | i | i | i | i | i | i
O=C(COC(=O)C1CCC1)NC(=O)c1ccccc1 | i | i | i | i | i | i | nt | nt | nt
O=C(NCCCn1ccnc1)c1ccccc1Cl | i | i | i | i | i | i | nt | nt | nt
Oc1ccc(NCc2ccccc2OCc2ccccc2)cc1 | i | 14 | i | i | i | i | 15 | i | 24
COC(=O)c1ccc2nc(-c3cccc(Br)c3)c(Cc3cccc(F)c3)n2c1 | i | i | i | i | i | i | nt | nt | nt
CN1CCN(C(c2ccc(Br)cc2)c2cc(Cl)c3cccnc3c2O)CC1 (centres undefined) | i | 40 | i | i | i | i | i | i | i
COc1ccccc1CNc1ccc2c(c1)OC[C@H](CC(C)C)NS2(=O)=O | i | 20 | i | i | nt | i | i | i | i
CN(C)c1ccc(N/C=C/C(=O)C(C)(C)C)cc1 | i | 25 | i | i | i | i | 12 | i | i
Cc1ccc(Nc2ccc(NCc3ccccc3)nn2)cc1C | i | 47 | i | i | i | i | i | i | i
Cn1c(COc2ccccc2)nnc1SCC(=O)Nc1ccccc1-c1ccccc1 | i | i | i | i | nt | i | nt | nt | nt
O=C1C2CC=CCC2C(=O)N1c1ccc(NCCc2cccc(F)c2)c([N+](=O)[O-])c1 (centres undefined) | i | 14 | i | i | i | i | i | i | i
Clc1ccccc1N=Nc1ccccn1 | i | 25 | 63 | i | i | i | i | i | 16
O=C(CN1C(=O)COc2ccccc21)NCCCN1CCOCC1 | i | i | i | i | i | i | nt | nt | nt
CC(C)(C)OC(=O)N/N=C/c1cccn1-c1ccc([N+](=O)[O-])cc1 | i | 14 | i | i | i | i | i | i | i
